Where “and” joins values, the source holds several entries; their conditions need not be identical. Equal values may be shown once. Where a structure was tested more than once in an assay, its records may differ in their call. Calls of active or inactive are those of the source. How the source made its calls: active means hit-call score of the fitted dose curve at least 0.9, where 1 is the maximum; inactive means score below 0.9.
Tests used:
Conditions in all cases: mRNA level, 48 h; actives raise or lower the signal
[1] = read-out: Early growth response protein 1 (EGR1) transcription factor, EGR1 (gene 1958); experiment: LTEA_HepaRG_EGR1: Life Technologies and Expression Analysis (LTEA) Assay for Early growth response protein 1 (EGR1) transcription factor using HepaRG (AID 2283490)
Outline: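 Differentiated HepaRG cells in serum-free induction medium exposed 48 hours, duplicate, to 8 half-log concentrations up to 100 uM in 0.5% DMSO. EGR1 mRNA measured by TaqMan qRT-PCR, normalized to ACTB, GAPDH, POLR2A; bidirectional fit versus DMSO.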

[2] = read-out: Ezrin (EZR), EZR (gene 7430); experiment: LTEA_HepaRG_EZR: Life Technologies and Expression Analysis (LTEA) Assay for Ezrin (EZR) using HepaRG (AID 2283491)
Outline: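 Gain or loss of EZR mRNA is scored relative to 0.5% DMSO in human HepaRG cultures treated 48 h with test chemicals in duplicate, eight half-log concentrations from 100 uM.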

[3] = read-out: Cytochrome P450 3A7 (Homo sapiens) (UniProt P24462); experiment: LTEA_HepaRG_CYP3A7: Life Technologies and Expression Analysis (LTEA) Assay for CYP3A7 using HepaRG (AID 2283492)
Outline: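 qRT-PCR of CYP3A7 in HepaRG lysates after 48 h treatment; concentration-response (8 points, max 100 uM) analysed bidirectionally relative to 0.5% DMSO controls.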

CYP3A5 (gene 1577) = experiment: LTEA_HepaRG_CYP3A5: Life Technologies and Expression Analysis (LTEA) Assay for CYP3A5 using HepaRG (AID 2283493)
Outline: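 HepaRG plated 48 h, switched to serum-free induction medium, chemicals added 48 h (max 100 uM, half-log, 0.5% DMSO). RNA isolated; CYP3A5 by TaqMan qRT-PCR. Gain/loss vs DMSO.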

[4] = read-out: Fatty Acid-Binding Protein 1 (FABP1), FABP1 (gene 2168); experiment: LTEA_HepaRG_FABP1: Life Technologies and Expression Analysis (LTEA) Assay for Fatty Acid-Binding Protein 1 (FABP1) using HepaRG (AID 2283494)
Outline: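 Differentiated human HepaRG cells exposed 48 h in serum-free induction medium to eight half-log concentrations up to 100 uM (0.5% DMSO), duplicate. FABP1 mRNA by qRT-PCR, normalised to ACTB, GAPDH, POLR2A; bidirectional fitting against DMSO.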

[5] = read-out: Cytochrome P450 4A22 (Homo sapiens) (UniProt Q5TCH4); experiment: LTEA_HepaRG_CYP4A22: Life Technologies and Expression Analysis (LTEA) Assay for Cytochrome P450 4A22 (CYP4A22) using HepaRG (AID 2283495)
Outline: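 Concentration-response (8 points, max 100 uM, 0.5% DMSO) in human HepaRG liver cells after 48 h exposure. CYP4A22 mRNA by TaqMan qRT-PCR with housekeeping-gene normalization.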

[6] = read-out: Cytochrome P450 7A1 (Homo sapiens) (UniProt P22680); experiment: LTEA_HepaRG_CYP7A1: Life Technologies and Expression Analysis (LTEA) Assay for Cytochrome P450 7A1 (CYP7A1) using HepaRG (AID 2283496)
Outline: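 HepaRG cells plated 48 h, then switched to serum-free induction medium and exposed in duplicate for 48 h to 8-point half-log series from 100 uM in 0.5% DMSO. CYP7A1 mRNA by qRT-PCR (TaqMan), normalized to ACTB/GAPDH/POLR2A; bidirectional fit versus DMSO.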

[7] = read-out: Glutathione S-Transferase (GSTA2), GSTA2 (gene 2939); experiment: LTEA_HepaRG_GSTA2: Life Technologies and Expression Analysis (LTEA) Assay for Glutathione S-Transferase (GSTA2) using HepaRG (AID 2283497)
Outline: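 Differentiated human HepaRG cells were exposed in duplicate for 48 h in serum-free induction medium, 8 points from 100 uM top in half-log steps, 0.5% DMSO. GSTA2 mRNA was measured by TaqMan qRT-PCR, normalized to ACTB, GAPDH and POLR2A; bidirectional fit versus DMSO.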

[8] = read-out: Glutamate-cysteine ligase catalytic (GCLC), GCLC (gene 2729); experiment: LTEA_HepaRG_GCLC: Life Technologies and Expression Analysis (LTEA) Assay for Glutamate-cysteine ligase catalytic (GCLC) using HepaRG (AID 2283498)
Outline: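 Differentiated HepaRG cells exposed 48 h in serum-free induction medium, eight-point half-log series topping at 100 uM in 0.5% DMSO, duplicates. GCLC mRNA by qRT-PCR normalized to ACTB, GAPDH and POLR2A, fitted bidirectionally versus DMSO.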

[9] = read-out: growth arrest and DNA damage 45 (GADD45G), GADD45G (gene 10912); experiment: LTEA_HepaRG_GADD45G: Life Technologies and Expression Analysis (LTEA) Assay for growth arrest and DNA damage 45 (GADD45G) using HepaRG (AID 2283499)
Outline: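 Concentration-response in HepaRG: 48 h dosing, 0.5% DMSO, highest level 100 uM. GADD45G expression by qRT-PCR, normalised to endogenous controls; bidirectional fit to DMSO.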

[10] = read-out: Glutamate-cysteine ligase regulatory (GCLM), GCLM (gene 2730); experiment: LTEA_HepaRG_GCLM: Life Technologies and Expression Analysis (LTEA) Assay for Glutamate-cysteine ligase regulatory (GCLM) using HepaRG (AID 2283500)
Outline: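 Cells were plated, cultured 48 h, switched to serum-free induction medium, then dosed in duplicate for 48 h at eight half-log concentrations up to 100 uM. RNA was then profiled by qRT-PCR; gain or loss versus DMSO was fitted.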

[11] = read-out: Glutathione S-transferase M3 (GSTM3), GSTM3 (gene 2947); experiment: LTEA_HepaRG_GSTM3: Life Technologies and Expression Analysis (LTEA) Assay for Glutathione S-transferase M3 (GSTM3) using HepaRG (AID 2283501)
Outline: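 Expression of GSTM3 is determined by qRT-PCR in human liver HepaRG cells treated 48 h with an 8-point half-log range from 100 uM in 0.5% DMSO.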

[12] = read-out: Heat shock 70 kDa protein 1 (HSPA1A), gene 3303; experiment: LTEA_HepaRG_HSPA1A: Life Technologies and Expression Analysis (LTEA) Assay for Heat shock 70 kDa protein 1 (HSPA1A) using HepaRG (AID 2283502)
Outline: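 Readout is HSPA1A transcript level by microfluidic qRT-PCR, normalized to three housekeeping genes and analysed for gain or loss of signal relative to 0.5% DMSO. Human HepaRG cultures received test chemicals for 48 h at up to 100 uM.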

[13] = read-out: Hypoxia-inducible factor 1-alpha (Homo sapiens) (UniProt Q16665); experiment: LTEA_HepaRG_HIF1A: Life Technologies and Expression Analysis (LTEA) Assay for Hypoxia-inducible factor 1 (HIF1A) Trancription factor using HepaRG (AID 2283503)
Outline: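 Differentiated HepaRG cells in serum-free induction medium exposed 48 h, in duplicate, to 8-point half-log series from 100 uM in 0.5% DMSO. HIF1A mRNA measured by TaqMan qRT-PCR, normalized to ACTB/GAPDH/POLR2A, fitted bidirectionally versus DMSO.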

[14] = read-out: 3-Hydroxy-3-Methylglutaryl-CoA Synthase 2 (HMGCS2), HMGCS2 (gene 3158); experiment: LTEA_HepaRG_HMGCS2: Life Technologies and Expression Analysis (LTEA) Assay for 3-Hydroxy-3-Methylglutaryl-CoA Synthase 2 (HMGCS2) using HepaRG (AID 2283504)
Outline: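 This steatosis marker was read as HMGCS2 mRNA change in HepaRG cells treated 48 h with up to 100 uM chemical. Normalisation used housekeeping genes; activity in either direction was fitted relative to 0.5% DMSO vehicle.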

HGF (gene 3082) = experiment: LTEA_HepaRG_HGF: Life Technologies and Expression Analysis (LTEA) Assay for Hepatocyte Growth Facto (HGF) using HepaRG (AID 2283505)
Outline: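 Using HepaRG monolayers kept in 0.5% DMSO, chemicals were tested in duplicate over eight half-log concentrations from 100 uM for 48 h. Endpoint: HGF mRNA change relative to DMSO, normalized to ACTB/GAPDH/POLR2A.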

[15] = read-out: Insulin Like Growth Factor 1 (IGF1), IGF1 (gene 3479); experiment: LTEA_HepaRG_IGF1: Life Technologies and Expression Analysis (LTEA) Assay for Insulin Like Growth Factor 1 (IGF1) using HepaRG (AID 2283506)
Outline: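 HepaRG, plated 48 h, then switched to serum-free induction media; test chemical 8-pt half-log from 100 uM (0.5% DMSO), duplicate, 48 h. Lysis in RLT, TaqMan qRT-PCR, norm. ACTB/GAPDH/POLR2A. Bidirectional fit vs DMSO.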

[16] = read-out: Intercellular Adhesion Molecule 1 (ICAM1), ICAM1 (gene 3383); experiment: LTEA_HepaRG_ICAM1: Life Technologies and Expression Analysis (LTEA) Assay for Intercellular Adhesion Molecule 1 (ICAM1) using HepaRG (AID 2283507)
Outline: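 Using the human liver line HepaRG, compounds are tested in duplicate over 48 h at concentrations up to 100 uM. Expression is determined by TaqMan qRT-PCR, normalized to endogenous controls, and analysed relative to 0.5% DMSO vehicle.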

[17] = read-out: Insulin-like growth factor-binding protein 1 (IGFBP1), IGFBP1 (gene 3484); experiment: LTEA_HepaRG_IGFBP1: Life Technologies and Expression Analysis (LTEA) Assay for Insulin-like growth factor-binding protein 1 (IGFBP1) using HepaRG (AID 2283508)
Outline: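 HepaRG, 48 h, 8 conc. (max 100 uM, half-log), duplicates, 0.5% DMSO. Readout: TaqMan qRT-PCR, ACTB/GAPDH/POLR2A normalisation. Fit: bidirectional vs DMSO.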

[18] = read-out: Interleukin 6 (IL6), IL6 (gene 3569); experiment: LTEA_HepaRG_IL6: Life Technologies and Expression Analysis (LTEA) Assay for Interleukin 6 (IL6) using HepaRG (AID 2283509)
Outline: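 HepaRG cells exposed in duplicate for 48 h to eight half-log concentrations, top 100 uM, in 0.5% DMSO serum-free induction medium. mRNA measured by qRT-PCR, normalized to ACTB, GAPDH and POLR2A. Bidirectional fit versus DMSO.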

Measured: AC50

Hypoxia-inducible factor 1-alpha (Homo sapiens), sequence (Q16665 whole entry, looked up): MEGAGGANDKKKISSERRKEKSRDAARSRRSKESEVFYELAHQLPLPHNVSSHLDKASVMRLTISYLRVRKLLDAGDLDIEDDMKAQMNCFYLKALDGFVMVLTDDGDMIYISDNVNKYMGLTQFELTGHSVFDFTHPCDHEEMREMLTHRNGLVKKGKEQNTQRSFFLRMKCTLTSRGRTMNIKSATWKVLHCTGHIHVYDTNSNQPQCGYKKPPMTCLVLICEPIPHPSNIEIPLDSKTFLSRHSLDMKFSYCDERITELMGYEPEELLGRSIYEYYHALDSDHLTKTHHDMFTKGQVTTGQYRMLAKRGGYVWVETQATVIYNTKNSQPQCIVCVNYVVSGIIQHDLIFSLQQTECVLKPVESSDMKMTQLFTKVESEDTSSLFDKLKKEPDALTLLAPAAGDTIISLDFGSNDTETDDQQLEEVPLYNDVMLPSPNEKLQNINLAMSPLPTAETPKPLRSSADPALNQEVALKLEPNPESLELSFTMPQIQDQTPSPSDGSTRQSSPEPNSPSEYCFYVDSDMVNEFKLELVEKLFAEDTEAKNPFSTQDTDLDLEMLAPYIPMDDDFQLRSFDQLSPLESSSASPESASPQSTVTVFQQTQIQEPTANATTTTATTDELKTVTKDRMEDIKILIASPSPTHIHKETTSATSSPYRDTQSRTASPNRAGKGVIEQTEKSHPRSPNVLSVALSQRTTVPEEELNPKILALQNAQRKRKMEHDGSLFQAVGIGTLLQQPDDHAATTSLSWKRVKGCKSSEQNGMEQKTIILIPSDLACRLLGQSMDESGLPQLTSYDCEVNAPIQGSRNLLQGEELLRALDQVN
Cytochrome P450 3A7 (Homo sapiens), sequence (P24462 whole entry, looked up): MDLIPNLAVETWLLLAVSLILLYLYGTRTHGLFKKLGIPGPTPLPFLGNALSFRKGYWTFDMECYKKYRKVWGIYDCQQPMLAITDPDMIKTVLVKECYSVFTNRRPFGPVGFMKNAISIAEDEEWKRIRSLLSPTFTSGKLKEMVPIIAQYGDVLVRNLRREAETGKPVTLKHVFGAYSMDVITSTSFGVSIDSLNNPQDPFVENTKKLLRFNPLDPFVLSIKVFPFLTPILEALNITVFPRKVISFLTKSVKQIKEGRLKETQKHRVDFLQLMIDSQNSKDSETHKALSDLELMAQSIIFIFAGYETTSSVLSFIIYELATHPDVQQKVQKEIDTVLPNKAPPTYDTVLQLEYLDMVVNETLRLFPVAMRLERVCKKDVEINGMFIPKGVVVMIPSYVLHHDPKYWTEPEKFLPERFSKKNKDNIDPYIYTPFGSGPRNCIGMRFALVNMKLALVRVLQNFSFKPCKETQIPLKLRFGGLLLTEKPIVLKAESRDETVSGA

COc1nn(CSP(=S)(OC)OC)c(=O)s1
inactive: all assays above

O=C(O)C(F)(F)C(F)(F)C(F)(F)C(F)(F)C(F)(F)C(F)(F)C(F)(F)F
active: [1] 12.1 µM | [3] 22.1 µM and 9.92 µM | [4] 11 µM and 8 µM | [5] 6.42 µM and 5.96 µM | [12] 50 µM | [14] 15.2 µM and 7.54 µM
inactive: [1] | [2] | CYP3A5 (gene 1577) | [6] | [7] | [8] | [9] | [10] | [11] | [12] | [13] | HGF (gene 3082) | [15] | [16] | [17] | [18]

CNC(=O)Oc1cccc(N=CN(C)C)c1
inactive: all assays above

ClC1C(Cl)C(Cl)C(Cl)C(Cl)C1Cl (configuration not stated)
active: [4] 6.88 µM | [5] 9.67 µM and 8.27 µM | [6] 3.88 µM | [9] 0.488 µM | [14] 25.4 µM | [15] 6.89 µM
inactive: [1] | [2] | [3] | CYP3A5 (gene 1577) | [4] | [6] | [7] | [8] | [9] | [10] | [11] | [12] | [13] | [14] | HGF (gene 3082) | [16] | [17] | [18]

N#CN
inactive: all assays above

CCC(C)(C)C(=O)OC1=C(c2ccc(Cl)cc2Cl)C(=O)OC12CCCCC2
active: [3] 25.5 µM | [14] 50 µM | [15] 31.1 µM
inactive: all other assays above

O=[N+]([O-])c1c(Cl)c(Cl)c(Cl)c(Cl)c1Cl
active: [4] 50 µM | [15] 50 µM | [18] 9.92 µM
inactive: all other assays above

Oc1ccc(Cl)cc1Cc1ccccc1
active: [1] 50.5 µM | CYP3A5 (gene 1577) 50.5 µM | [4] 50.5 µM | [5] 91.8 µM | [6] 76.1 µM | [7] 80.5 µM and 92.2 µM | [11] 91.9 µM | [14] 76.8 µM | HGF (gene 3082) 83.5 µM | [17] 75.2 µM and 88.5 µM
inactive: [1] | [2] | [3] | CYP3A5 (gene 1577) | [4] | [5] | [6] | [7] | [8] | [9] | [10] | [11] | [12] | [13] | [14] | HGF (gene 3082) | [15] | [16] | [17] | [18]

O=S(=O)(O)C(F)(F)C(F)(F)C(F)(F)C(F)(F)C(F)(F)C(F)(F)C(F)(F)C(F)(F)F
inactive: [1] | [2] | CYP3A5 (gene 1577) | [4] | [6] | [8] | [9] | [10] | [11] | [12] | [13] | [14] | HGF (gene 3082) | [16] | [17] | [18]
active: [1] 50 µM and 7.35 µM | [2] 50 µM and 14.2 µM | [4] 94.2 µM and 77 µM | [5] 89.2 µM [middle of 4 runs] | [6] 94.4 µM and 94 µM and 75.4 µM | [7] 76.5 µM [middle of 4 runs] | [9] 5.76 µM | [12] 19.9 µM | [14] 83.8 µM and 92.2 µM and 81.5 µM | [17] 77.6 µM and 50 µM

O=C(NC(=O)c1c(F)cccc1F)Nc1ccc(OC(F)(F)C(F)OC(F)(F)F)c(Cl)c1 (configuration not stated)
inactive: all assays above

Source: PubChem BioAssay (EPA / NIEHS)
